Our source for the Potency and cytoprotection (ATP increase) values is PubChem BioAssay AID1471 (National Center for Advancing Translational Sciences (NCATS), 2008).

SMILES strings stand for the structures. Where “and” joins values, the source holds several entries; their conditions need not be identical. Equal entries are not always repeated. Screen size: about 230,000 compounds; about 310 (0.13%) were called active. Where a call stands in place of a potency, no number is given. About 2% were inconclusive and are not listed. Calls come from the whole dose curve; as a rule, active = well fitted activation curve with a large enough effect; inconclusive = small, poorly fitted or top-dose-only effect; inactive = no such curve, though single readings can be large or run the other way. The sample as a whole holds a higher share of actives than the screen did.

This assay is described as follows: qHTS Multiplex Assay to Identify Dual Action Probes in a Cell Model of Huntington: Cytoprotection (ATP).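 For cytoprotection (ATP increase): toxic huntingtin expression switched on by the ecdysone agonist tebufenozide.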 Note: nearly all actives have a fitted effect of over 45% in size. The conditions noted are these: PC12 HTT-Q103 induced, ATP luminescence, 40 h; series mostly up to 56.4 µM. An excerpt: NIH Chemical Genomics Center [NCGC]
NIH Molecular Libraries Probe Production centers Network [MLPCN]
Assay Submitter (PI): Wei Zheng
Huntington's disease is a neurodegenerative disorder caused by a trinucleotide repeat expansion in Exon 1 of the Huntingtin gene. The CAG trinucleotide encodes glutamine and polyglutamine expansions cause cell death in selective areas of the brain. Huntington polyglutamine repeats have the tendency to form aggregates which are observable in later stages of the disease. The exact nature of the aggregates, whether toxic, protective, or insignificant, is unclear.
A stable PC12 cell line containing a gene fusion of Exon 1 of the Huntingtin gene linked to GFP under the control of the inducible ecdysone promoter were used as the cell-based model of Huntington Disease for high throughput screening. Exon 1 of the Huntingtin gene contained an expansion of 103 polyglutamines (Q103) which, when expressed, caused cell death and distinct, bright GFP aggregates. The amount of cell death and the size and intensity of GFP aggregates increased over time and induction level. The cell death were quantified with a measurement of ATP content in the cells. A maximal 40-50% of cell death was observed when the Huntington gene was induced in this cell line.
We optimized this assay in a homogeneous 1536 well format. A quantitative high throughput screen (qHTS) was conducted on the PC12 cells which were induced to express the toxic fusion construct. Small molecules which prevented cell death were identified by using a luminescent ATP quantification method (Perkin Elmer's ATPlite).
PC12 cells stably containing a construct with an ecdysone inducible promoter expressing GFP fused to the exon 1 of HTTQ103 (Huntington protein which containing a 103 ployglutamine expansion) were used.
NCGC Assay Protocol Summary:
Sequence, Parameter, Description
1, Reagent, 5 uL 1500 cells/well 1536 TC treated White clear bottom plate
2, Compound, 23 nL Tebufenozide inducer (100 nM final) to all columns
3, Compound, 23 nL 40 uM to 0.5 nM Libraries
5, Reagent, 5 ul ATPLite cell death assay reagent
6, Detector, 4 sec integration with a Viewlux Luminescent
Media consisted of phenol red free DMEM + 5% equine serum (Hyclone # SH30072.03 ), 5% supplemented Bovine Calf Serum (Hyclone # SH30074.03 ), 1x pen/strep, no G418
Control columns: 1 = DMSO, 2= 2 uM teb dilns (1:1), 4 = 100 nM Teb inducer. Sample columns received 100 nM Teb.
(In general: Quantitative high-throughput screening tests each substance at several concentrations.)
In the case of `CC(C)(O)/C=C\C(=O)[C@](C)(O)[C@H]1[C@H](O)C[C@]2(C)[C@@H]3CC=C4[C@@H](C=C(O)C(=O)C4(C)C)[C@]3(C)C(=O)C[C@@]12C`, the Potency was 5.01 µM (active).

`C[N+]1(C)C2CC(OC(=O)C(CO)c3ccccc3)CC1[C@@H]1O[C@H]21` (some centres undefined): the cytoprotection (ATP increase) is 17.6% [at 1.9 µM] (inactive) and 4.91% [at 1.9 µM] (inactive).

For `CC(C)(O)[C@H]1[C@H]2OC(=O)[C@@H]1[C@]1(O)C[C@H]3O[C@]34C(=O)O[C@H]2[C@]14C`, the cytoprotection (ATP increase) entry is “inactive”.

Consider `CC1=CC(=O)C2=C(C)C[C@H](O)[C@@H]3[C@@H](OC(=O)[C@H]3C)[C@H]12`, for which the cytoprotection (ATP increase) result was “inactive”.
